According to PubChem BioAssay (EPA / NIEHS):
The source holds several records for some structures; these can differ, active in one and inactive in another. Activity calls are given as the source filed them. How the source made its calls: active means hit-call score of the fitted dose curve at least 0.9, where 1 is the maximum; inactive means score below 0.9.

Legend:
Conditions in all cases: mRNA level, 48 h; actives raise or lower the signal
[1] = read-out: Insulin Like Growth Factor 1 (IGF1), IGF1 (gene 3479); experiment: LTEA_HepaRG_IGF1: Life Technologies and Expression Analysis (LTEA) Assay for Insulin Like Growth Factor 1 (IGF1) using HepaRG (AID 2283506)
Procedure, shortened: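 Expression measured by TaqMan qRT-PCR on a Fluidigm array, with three housekeeping genes for normalisation, after 48 h treatment of HepaRG cells. Top concentration 100 uM with half-log steps, 0.5% DMSO vehicle, bidirectional fit.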

[2] = read-out: Intercellular Adhesion Molecule 1 (ICAM1), ICAM1 (gene 3383); experiment: LTEA_HepaRG_ICAM1: Life Technologies and Expression Analysis (LTEA) Assay for Intercellular Adhesion Molecule 1 (ICAM1) using HepaRG (AID 2283507)
Procedure, shortened: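 Gain or loss of transcript in HepaRG hepatic cells is quantified by qRT-PCR after 48 h chemical exposure (up to 100 uM, half-log steps), with DMSO as baseline.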

[3] = read-out: Insulin-like growth factor-binding protein 1 (IGFBP1), IGFBP1 (gene 3484); experiment: LTEA_HepaRG_IGFBP1: Life Technologies and Expression Analysis (LTEA) Assay for Insulin-like growth factor-binding protein 1 (IGFBP1) using HepaRG (AID 2283508)
Procedure, shortened: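 mRNA induction or loss was quantified by qRT-PCR after 48 h chemical exposure of human HepaRG cells, with 0.5% DMSO as vehicle and baseline. Concentration-response over eight points up to 100 uM.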

[4] = read-out: Interleukin 6 Receptor (IL6R), IL6R (gene 3570); experiment: LTEA_HepaRG_IL6R: Life Technologies and Expression Analysis (LTEA) Assay for Interleukin 6 Receptor (IL6R) using HepaRG (AID 2283510);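 on AC50: differentiated human HepaRG liver cells in serum-free induction medium; TaqMan qRT-PCR signal normalized to ACTB GAPDH and POLR2A housekeeping genes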
Procedure, shortened: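 IL6R transcript level by qRT-PCR after 48 h chemical exposure (8-point, half-log, max 100 uM, 0.5% DMSO vehicle) of HepaRG cells in serum-free induction medium. Normalized to three housekeeping genes; curves fitted in both directions relative to DMSO.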

[5] = read-out: Potassium channel subfamily K member 1 (KCNK1), KCNK1 (gene 3775); experiment: LTEA_HepaRG_KCNK1: Life Technologies and Expression Analysis (LTEA) Assay for Potassium channel subfamily K member 1 (KCNK1) using HepaRG (AID 2283511)
Procedure, shortened: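 Human HepaRG cultures receive test chemicals for 48 h in 0.5% DMSO, top concentration 100 uM with half-log dilutions. Induction or suppression of KCNK1 mRNA relative to DMSO is derived by bidirectional fitting of qRT-PCR data.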

[6] = read-out: Keratin 19 (KRT19), KRT19 (gene 3880); experiment: LTEA_HepaRG_KRT19: Life Technologies and Expression Analysis (LTEA) Assay for Keratin 19 (KRT19) using HepaRG (AID 2283512)
Procedure, shortened: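 Gene-expression endpoint in the human liver line HepaRG after 48 h exposure to up to 100 uM test chemical with 0.5% DMSO vehicle; KRT19 mRNA by qRT-PCR, analyzed bidirectionally versus DMSO.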

[7] = read-out: JUN Transcription Factor, JUN (gene 3725); experiment: LTEA_HepaRG_JUN: Life Technologies and Expression Analysis (LTEA) Assay for JUN Transcription Factor using HepaRG (AID 2283513)
Procedure, shortened: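 mRNA measured by TaqMan qRT-PCR after 48 h chemical exposure of HepaRG cultures; normalization to three housekeeping genes. Duplicate eight-point half-log curves from 100 uM in 0.5% DMSO; gain or loss fitted against DMSO baseline.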

[8] = read-out: Lipase C (LIPC), LIPC (gene 3990); experiment: LTEA_HepaRG_LIPC: Life Technologies and Expression Analysis (LTEA) Assay for Lipase C (LIPC) using HepaRG (AID 2283514)
Procedure, shortened: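 In this multiplexed gene-expression screen, human HepaRG cultures received test chemicals for 48 h across eight concentrations with 100 uM highest, in duplicate. Values reflect LIPC mRNA induction or suppression versus DMSO vehicle, from normalized qRT-PCR.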

[9] = read-out: Lipoprotein lipase (LPL), LPL (gene 4023); experiment: LTEA_HepaRG_LPL: Life Technologies and Expression Analysis (LTEA) Assay for Lipoprotein lipase (LPL) using HepaRG (AID 2283515)
Procedure, shortened: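 Concentration-response testing used half-log steps from 100 uM in 0.5% DMSO on human HepaRG cells, 48 h, duplicate wells. Phenobarbital 1 mM served as induction control; LPL mRNA was normalized to ACTB, GAPDH, POLR2A.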

[10] = read-out: MicroRNA 122 (MIR122), gene 406906; experiment: LTEA_HepaRG_MIR122: Life Technologies and Expression Analysis (LTEA) Assay for MicroRNA 122 (MIR122) using HepaRG (AID 2283516); further: the transcript read is the microRNA miR-122
Procedure, shortened: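 Expression measured by microfluidic qRT-PCR with three housekeeping genes for normalisation, after 48 h treatment of HepaRG cultures. Eight concentrations (top 100 uM, half-log steps, 0.5% DMSO vehicle) in duplicate; gain or loss fitted relative to vehicle.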

[11] = read-out: matrix metalloproteinase-10 (MMP10), MMP10 (gene 4319); experiment: LTEA_HepaRG_MMP10: Life Technologies and Expression Analysis (LTEA) Assay for matrix metalloproteinase-10 (MMP10) using HepaRG (AID 2283517)
Procedure, shortened: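 In differentiated HepaRG cultures kept in 0.5% DMSO, test chemicals act for 48 h over an eight-point range with a top dose of 100 uM. Expression is then quantified by TaqMan RT-PCR against ACTB, GAPDH and POLR2A.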

MYC, MYC (gene 4609) = experiment: LTEA_HepaRG_MYC: Life Technologies and Expression Analysis (LTEA) Assay for MYC using HepaRG (AID 2283518)
Procedure, shortened: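 Cells are thawed, plated and cultured 48 h, then treated for 48 h with test chemicals (eight half-log concentrations from 100 uM, 0.5% DMSO vehicle). RNA is isolated and MYC expression quantified by qRT-PCR against three housekeeping genes.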

[12] = read-out: matrix metalloproteinase-3 (MMP3), MMP3 (gene 4314); experiment: LTEA_HepaRG_MMP3: Life Technologies and Expression Analysis (LTEA) Assay for matrix metalloproteinase-3 (MMP3) using HepaRG (AID 2283519)
Procedure, shortened: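 Human liver HepaRG cultures received chemicals (top concentration 100 uM, 0.5% DMSO) for 48 h in duplicate. MMP3 mRNA induction or loss was then assessed via TaqMan qRT-PCR with housekeeping-gene normalisation.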

[13] = read-out: Paternally Expressed 10 (PEG10), PEG10 (gene 23089); experiment: LTEA_HepaRG_PEG10: Life Technologies and Expression Analysis (LTEA) Assay for Paternally Expressed 10 (PEG10) using HepaRG (AID 2283520);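 on AC50: differentiated HepaRG human liver cells in serum-free induction medium with 0.5% DMSO; PEG10 transcript by qRT-PCR normalised to ACTB GAPDH and POLR2A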
Procedure, shortened: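 PEG10 transcript measured by Fluidigm qRT-PCR, normalized to three housekeeping genes, in HepaRG cells treated 48 h (highest 100 uM, half-log steps, 0.5% DMSO vehicle). Cells plated 48 h before switching to serum-free induction medium.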

[14] = read-out: Nuclear factor NF-kappa-B p105 subunit (Homo sapiens) (UniProt P19838); experiment: LTEA_HepaRG_NFKB1: Life Technologies and Expression Analysis (LTEA) Assay for Nuclear Factor Kappa B Subunit 1 (NFKB1) using HepaRG (AID 2283521);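 further: differentiated human HepaRG liver cells in serum-free induction medium; TaqMan qRT-PCR transcript normalised to ACTB GAPDH and POLR2A housekeeping genes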
Procedure, shortened: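 HepaRG, 48 h exposure; 8-pt half-log series from 100 uM in 0.5% DMSO; duplicates. Readout: NFKB1 mRNA by qRT-PCR (Fluidigm arrays), housekeeping-normalized. Gain/loss fit vs DMSO baseline.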

[15] = read-out: Protein phosphatase 2A (PPP2R4), PTPA (gene 5524); experiment: LTEA_HepaRG_PPP2R4: Life Technologies and Expression Analysis (LTEA) Assay for Protein phosphatase 2A (PPP2R4) using HepaRG (AID 2283522)
Procedure, shortened: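 Expression was quantified by Fluidigm qRT-PCR normalised to three housekeeping genes after 48 h treatment. Human HepaRG cells received an 8-point series from 100 µM downward by half-logs, in duplicate with 0.5% DMSO vehicle and 1 mM phenobarbital as induction control.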

[16] = read-out: Phosphatase and tensin (PTEN), PTEN (gene 5728); experiment: LTEA_HepaRG_PTEN: Life Technologies and Expression Analysis (LTEA) Assay for Phosphatase and tensin (PTEN) using HepaRG (AID 2283523)
Procedure, shortened: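 Expression of PTEN is quantified in the human liver line HepaRG following two days of dosing (top concentration 100 uM, half-log dilutions, 0.5% DMSO). Values derive from bidirectional curve fitting relative to DMSO controls.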

[17] = read-out: solute carrier (SLC22A1), SLC22A1 (gene 6580); experiment: LTEA_HepaRG_SLC22A1: Life Technologies and Expression Analysis (LTEA) Assay for solute carrier (SLC22A1) using HepaRG (AID 2283524);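 on AC50: differentiated human HepaRG liver cells in serum-free induction medium; TaqMan qRT-PCR normalized to ACTB GAPDH and POLR2A housekeeping genes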
Procedure, shortened: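 Transcript induction or suppression of SLC22A1 in human HepaRG cultures is scored after 48 h chemical treatment, with DMSO (0.5%) as baseline for bidirectional fitting. Concentrations span eight half-log points topping at 100 uM.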

[18] = read-out: Pyruvate Dehydrogenase Kinase 4 (PDK4), PDK4 (gene 5166); experiment: LTEA_HepaRG_PDK4: Life Technologies and Expression Analysis (LTEA) Assay for Pyruvate Dehydrogenase Kinase 4 (PDK4) using HepaRG (AID 2283525)
Procedure, shortened: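 Eight-point, half-log concentration series (max 100 uM, 0.5% DMSO) applied to differentiated HepaRG cells for 48 h in duplicate. Endpoint: PDK4 mRNA induction or repression by qRT-PCR against DMSO baseline.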

[19] = read-out: Interleukin 6 (IL6), IL6 (gene 3569); experiment: LTEA_HepaRG_IL6: Life Technologies and Expression Analysis (LTEA) Assay for Interleukin 6 (IL6) using HepaRG (AID 2283509)
Procedure, shortened: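 Changes in IL6 mRNA, up or down relative to 0.5% DMSO controls, were derived from concentration-response curves in human HepaRG cells treated for 48 h at up to 100 uM, with ACTB, GAPDH and POLR2A as normalizers.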

Measured: AC50

Nuclear factor NF-kappa-B p105 subunit (Homo sapiens), sequence (P19838 whole entry, looked up): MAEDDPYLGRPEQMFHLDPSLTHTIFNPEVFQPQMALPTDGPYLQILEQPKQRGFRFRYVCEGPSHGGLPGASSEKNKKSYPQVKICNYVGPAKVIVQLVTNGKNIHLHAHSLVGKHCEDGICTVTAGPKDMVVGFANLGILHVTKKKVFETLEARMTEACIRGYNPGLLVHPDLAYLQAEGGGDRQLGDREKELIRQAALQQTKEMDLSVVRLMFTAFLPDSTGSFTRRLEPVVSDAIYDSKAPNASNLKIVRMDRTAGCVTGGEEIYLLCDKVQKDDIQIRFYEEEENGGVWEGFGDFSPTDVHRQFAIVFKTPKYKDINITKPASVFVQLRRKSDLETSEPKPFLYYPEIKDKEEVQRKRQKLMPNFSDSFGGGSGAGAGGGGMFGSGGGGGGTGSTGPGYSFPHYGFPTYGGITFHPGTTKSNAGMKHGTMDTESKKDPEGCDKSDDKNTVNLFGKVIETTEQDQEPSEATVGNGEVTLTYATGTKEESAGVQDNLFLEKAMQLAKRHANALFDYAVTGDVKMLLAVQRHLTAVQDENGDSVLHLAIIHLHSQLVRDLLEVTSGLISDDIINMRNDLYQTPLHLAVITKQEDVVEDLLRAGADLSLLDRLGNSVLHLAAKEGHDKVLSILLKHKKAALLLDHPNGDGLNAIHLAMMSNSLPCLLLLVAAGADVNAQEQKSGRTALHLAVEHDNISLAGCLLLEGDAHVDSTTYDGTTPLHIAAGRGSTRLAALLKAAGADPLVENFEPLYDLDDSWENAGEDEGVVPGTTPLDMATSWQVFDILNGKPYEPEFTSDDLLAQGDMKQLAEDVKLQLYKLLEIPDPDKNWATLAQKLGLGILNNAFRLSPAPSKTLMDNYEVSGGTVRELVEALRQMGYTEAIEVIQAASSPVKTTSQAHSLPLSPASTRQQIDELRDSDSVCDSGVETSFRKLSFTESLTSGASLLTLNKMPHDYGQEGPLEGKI

CC(C)(c1ccc(O)cc1)c1ccc(O)cc1
inactive: [1] | [2] | [3] | [4] | [5] | [6] | [7] | [8] | [9] | [10] | [11] | MYC, MYC (gene 4609) | [12] | [13] | [14] | [15] | [16] | [17] | [18]
active: MYC, MYC (gene 4609) 9.92 µM

CC1(C)C(C=C(Cl)Cl)C1C(=O)OCc1cccc(Oc2ccccc2)c1 (stereo not given)
inactive: [1] | [2] | [3] | [4] | [5] | [6] | [7] | [9] | [10] | [11] | MYC, MYC (gene 4609) | [12] | [13] | [15] | [16] | [17] | [18]

CSC(=O)c1cccc2nnsc12
inactive: [1] | [2] | [3] | [19] | [4] | [5] | [6] | [7] | [10] | [11] | MYC, MYC (gene 4609) | [12] | [13] | [15] | [16] | [17] | [18]

CCCCOC(=O)[C@@H](C)Oc1ccc(Oc2ccc(C(F)(F)F)cn2)cc1
active: [13] 5.38 µM
inactive: [1] | [2] | [3] | [19] | [4] | [5] | [6] | [7] | [8] | [10] | [11] | MYC, MYC (gene 4609) | [12] | [14] | [15] | [16] | [17] | [18]

CCCCC(CC)CN1C(=O)C2C3C=CC(C3)C2C1=O (stereo not given)
inactive: [2] | [4] | [5] | [6] | [7] | [10] | [11] | MYC, MYC (gene 4609) | [12] | [14] | [16]
active: [1] 50 µM | [3] 82.9 µM | [19] 74.9 µM | [9] 58.4 µM | [13] 1.98 µM | [15] 50 µM | [17] 78.3 µM | [18] 81.3 µM

N#CSCSc1nc2ccccc2s1
inactive: [2] | [3] | [19] | [5] | [6] | [7] | [11] | MYC, MYC (gene 4609) | [12] | [14] | [15] | [16]
active: [1] 77.2 µM | [4] 84 µM | [10] 69.3 µM | [13] 50 µM | [17] 76.7 µM | [18] 32.9 µM
